Experimental data reported in PubChem BioAssay (NCATS).
Records with an inconclusive call do not appear. Unmarked numbers belong to inactive results. The call rests on the fitted dose curve; in most records, active means well fitted inhibition curve with a large enough effect; inconclusive means small, poorly fitted or top-dose-only effect; inactive means flat fitted curve, though single readings scatter.

These molecules were tested against Calcium and integrin-binding protein 1 (Homo sapiens) (UniProt Q99828) (assay: Primary qHTS for Identification of Calcium Integrin Binding Protein 1 (CIB1) Competitor (AID 1508620;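 further: GST tagged CIB1 binding a fluorescein labelled alphaIIb integrin peptide tracer; top concentration of the series differs between compounds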)). Details: CIB1-GST / FITC-alphaIIb peptide fluorescence polarization; series mostly up to 57.7 µM; activity change, negative = inhibition: at the top concentration.
Chain of Calcium and integrin-binding protein 1 (Homo sapiens) (Q99828 whole entry, looked up): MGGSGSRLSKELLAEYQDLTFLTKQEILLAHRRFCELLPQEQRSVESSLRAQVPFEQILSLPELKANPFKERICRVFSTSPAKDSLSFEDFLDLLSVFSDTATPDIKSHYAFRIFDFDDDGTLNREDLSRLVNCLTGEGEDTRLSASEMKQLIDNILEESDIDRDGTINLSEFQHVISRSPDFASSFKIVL
Procedure, shortened: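 Fluorescence polarization competition: CIB1-GST (1 uM final) preincubated with compound 15 min at room temperature, then FITC-labeled alphaIIb peptide (100 nM final) added for another 15 min. Polarization read at Ex 480/Em 540.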
On the % scale 0 is the no-effect control and ±100 the full control effect.

Question: Which “activity change, negative = inhibition” value does the source give for `C=C(C(=O)O)C1CC(O)C2(C)CCCC(C)(O)C2C1` (stereo unspecified) here?
Answer: -3.09% [at 114 µM]

Question: For `O=C(OC[C@H]1O[C@H](O[C@]2(CO)O[C@H](CO)[C@@H](O)[C@@H]2O)[C@H](O)[C@@H](O)[C@@H]1O)c1ccc(O)cc1`, which “activity change, negative = inhibition” value is on record?
Answer: 1.18%

Question: `CC1(C)CC[C@]2(C(=O)O)CC[C@]3(C)C(=CCC4[C@@]5(C)C(=O)C[C@H](O)[C@@](C)(CO)C5CC[C@]43C)[C@@H]2C1` (stereo partly specified) was tested. Which “activity change, negative = inhibition” value did it give?
Answer: 5.34%

Question: How did the “activity change, negative = inhibition” value turn out when `CC(=O)OC1C(O)/C(C)=C\C2C(OC(=O)c3ccccc3)C(C)CC2(OC(C)=O)C(OC(C)=O)C(C)/C=C/C(C)(C)C1OC(C)=O` (stereo unspecified) was run?
Answer: -0.416% [at 30.2 µM]

Question: How did the “activity change, negative = inhibition” value turn out when `COc1cc(O)cc(O[C@@H]2O[C@H](CO)[C@@H](O[C@@H]3OC[C@](O)(CO)[C@H]3O)[C@H](O)[C@H]2O)c1OC` was run?
Answer: 1.08%

Question: Which “activity change, negative = inhibition” value does the source give for `O=C(O)CCc1cccc(O)c1O[C@@H]1O[C@H](CO)[C@@H](O)[C@H](O)[C@H]1O` here?
Answer: -12.4%

Question: For `C=C1C(=O)OC[C@H]2C(C(=O)O)=CC3CC(C)(C)C[C@@]132` (stereo partly specified), which “activity change, negative = inhibition” value is on record?
Answer: -8.3% [at 114 µM]

Question: `C[C@H](/C=C/[C@@]1(O)[C@H](C)CC(=O)CC1(C)C)O[C@@H]1O[C@H](CO[C@@H]2OC[C@@H](O)[C@H](O)[C@H]2O)[C@@H](O)[C@H](O)[C@H]1O` was tested. Which “activity change, negative = inhibition” value did it give?
Answer: -0.641%

Question: With `CC1CC(=O)[C@]2(O)C(C(=O)OCCc3ccc(O)cc3)=CO[C@@H](O[C@@H]3O[C@H](CO)[C@@H](O)[C@H](O)[C@H]3O)[C@H]12` (stereo partly specified) as the molecule, how does the “activity change, negative = inhibition” value read?
Answer: -4.16%

Question: With `CC(=O)/C=C/[C@H]1[C@](C)(O)[C@@H](O)[C@H](O)C2C(C)(C)CCC[C@@]21C` (stereo partly specified) as the molecule, how does the “activity change, negative = inhibition” value read?
Answer: 1.02%

Question: With `CC(C)(O)C(O)C(=O)OCc1ccc(O[C@@H]2O[C@H](CO)[C@@H](O)[C@H](O)[C@H]2O)cc1` (stereo partly specified) as the molecule, how does the “activity change, negative = inhibition” value read?
Answer: 3.26%

Question: `CC1CCC2C(C)(C)[C@H](O)CC[C@]2(C)C12Cc1c(O)cc3c(c1O2)CN(C(CCC(=O)O)C(=O)O)C3=O` (stereo partly specified) was tested. Which “activity change, negative = inhibition” value did it give?
Answer: 3.35%

Question: How did the “activity change, negative = inhibition” value turn out when `NC[C@@H]1O[C@@H](O[C@@H]2[C@@H](O[C@@H]3O[C@H](CO)[C@@H](O)[C@H]3O)[C@H](O)[C@@H](N)C[C@H]2N)[C@@H](N)[C@H](O)[C@H]1O` was run?
Answer: 1.86% [at 30.2 µM]

Question: `CC/C=C\CC1C(CC(=O)O)CCC1OC1OC(CO)C(O)C(O)C1O` (stereo unspecified) was tested. Which “activity change, negative = inhibition” value did it give?
Answer: -0.41%

Question: For `C=CC(C)(O)CC/C=C(\C)C(=O)O[C@@H]1[C@@H](O)[C@H](OC(C)(C=C)CC/C=C(\C)C(=O)O)O[C@H](CO)[C@H]1OC(=O)/C(C)=C/CCC(C)(O)C=C` (stereo partly specified), which “activity change, negative = inhibition” value is on record?
Answer: 3.16% [at 30.2 µM]

Question: `CC1(C)CCCC2(C)c3c4c(c(=O)oc(=O)c3=CCC12)=CCC1C(C)(C)CCCC41C` (stereo unspecified) was tested. Which “activity change, negative = inhibition” value did it give?
Answer: -0.833%

Question: `CC(=O)O[C@H]1C[C@@H](O)C(C)(C)C2C[C@@H](OC(C)=O)[C@@]3(C)C4=CCC(C(CO)CC(O)C5OC5(C)C)[C@]4(C)CCC3[C@]21C` (stereo partly specified) was tested. Which “activity change, negative = inhibition” value did it give?
Answer: -8.68% [at 30.2 µM]

Question: For `CC(C)=CCC[C@](C)(O[C@@H]1O[C@H](CO[C@@H]2O[C@@H](CO)[C@H](O)[C@H]2O)[C@@H](O)[C@H](O)[C@H]1O)[C@H]1CC[C@]2(C)[C@@H]1[C@H](O)C[C@@H]1[C@@]3(C)CC[C@H](O[C@@H]4O[C@H](CO)[C@@H](O)[C@H](O)[C@H]4O[C@@H]4O[C@H](CO)[C@@H](O)[C@H](O)[C@H]4O)C(C)(C)[C@@H]3CC[C@]12C`, which “activity change, negative = inhibition” value is on record?
Answer: 5.01%

Question: Which “activity change, negative = inhibition” value does the source give for `CC(C)=CCC(O)[C@](C)(O)C1[C@H](O)C[C@@]2(C)C3CC=C4C(C[C@H](O)[C@@H](O[C@@H]5O[C@H](CO)[C@@H](O)[C@H](O)[C@H]5O)C4(C)C)[C@]3(C)C(=O)C[C@]12C` (stereo partly specified) here?
Answer: 1.1% [at 30.2 µM]

Question: For `CC1(C)CC[C@]2(C(=O)O[C@@H]3O[C@H](CO[C@@H]4O[C@H](CO)[C@@H](O)[C@H](O)[C@H]4O)[C@@H](O)[C@H](O[C@@H]4O[C@H](CO)[C@@H](O)[C@H](O)[C@H]4O)[C@H]3O)[C@H](O)C[C@]3(C)C(=CCC4[C@@]5(C)CC[C@H](O[C@@H]6OC[C@@H](O)[C@H](O)[C@H]6O)[C@@](C)(C(=O)O)C5CC[C@]43C)[C@@H]2C1` (stereo partly specified), which “activity change, negative = inhibition” value is on record?
Answer: -0.245% [at 30.2 µM]

Question: With `CC1=CC2=C(C)C(=O)C(C)(O)C(O)C2CO1` (stereo unspecified) as the molecule, how does the “activity change, negative = inhibition” value read?
Answer: -8.18% [at 114 µM]

Question: `C=C1CCC2[C@](C)(CO)CCC[C@@]2(C)[C@@H]1CCC1=CCOC1=O` (stereo partly specified) was tested. Which “activity change, negative = inhibition” value did it give?
Answer: 1.48%

Question: How did the “activity change, negative = inhibition” value turn out when `C=C1C[C@H](O)[C@@H](O)[C@@]2(C)C1[C@@H](O)[C@H]1OC(=O)C3[C@@H](C)[C@@H](O)[C@H](O)C2[C@]31C` (stereo partly specified) was run?
Answer: 18.9%

Question: With `COC(=O)c1ccc(OC)cc1O[C@@H]1O[C@H](CO[C@@H]2OC[C@@H](O)[C@H](O)[C@H]2O)[C@@H](O)[C@H](O)[C@H]1O` as the molecule, how does the “activity change, negative = inhibition” value read?
Answer: 0.733%

Question: How did the “activity change, negative = inhibition” value turn out when `CC1(C)CC[C@]2(C(=O)O[C@@H]3O[C@H](CO)[C@@H](O)[C@H](O)[C@H]3O)CC[C@]3(C)C(=CCC4[C@@]5(C)CC[C@H](OC6OC(C(=O)O)C(OC7OC(CO)C(O)C(O)C7O)C(O)C6O)C(C)(C)C5CC[C@]43C)C2C1` (stereo partly specified) was run?
Answer: 6.47% [at 30.2 µM]

Question: For `OCC1=C[C@@H](O)[C@@H]2C=CO[C@@H](O[C@@H]3O[C@H](CO)[C@@H](O)[C@H](O)[C@H]3O)[C@H]12`, which “activity change, negative = inhibition” value is on record?
Answer: 1.6%
